Results: the supplement of paper PMC3342239
Structures can show the parent of a compound that is named as a salt.

system: Saccharomyces cerevisiae; test: fraction of cells in G1 phase (DNA content, flow cytometry); higher = more cells with unreplicated DNA (G1 delay); details: temperature: 30 C; YPD; JTY2953 pdr5 snq2 (sensitized); drug added to: cultures diluted from stationary phase; 6-7 h
In short: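 S. cerevisiae grown in YPD at 30°C was exposed to library drugs. In one setup, overnight sensitized JTY2953 cultures were diluted 1∶200, given a final 20 µg/ml and fixed after 6–7 h, while other runs dosed dividing JTY2953 with fixation 6 h later or BY4741 with fixation 4.33 h later. Cells were ethanol-fixed, stained with SYTOX Green and analysed by flow cytometry at 10,000 events. The G1 fraction is the area of the Dean-Jett-Fox G1 peak divided by the summed G1 and G2/M areas.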

SMILES | fraction of cells in G1 phase
Fc1ccc([C@@H]2CCNC[C@H]2COc2ccc3c(c2)OCO3)cc1 [Paroxetine HCl] (60.7211 µM) | 0.387
CC(C)C(=O)c1c(C(C)C)nn2ccccc12 [Ibudilast] (86.8386 µM) | 0.604
COC(=O)C1=C(C)NC(C)=C(C(=O)OCCCN2CCC(c3ccccc3)(c3ccccc3)CC2)[C@H]1c1cccc([N+](=O)[O-])c1 [Niguldipine HCl] (30.9502 µM) | 0.684
CC(C)COCC(CN(Cc1ccccc1)c1ccccc1)N1CCCC1 (configuration not stated) [Bepridil] (48.4262 µM) | 0.601
C=C1/C(=C\C=C2/CCC[C@]3(C)[C@@H]([C@H](C)CCCC(C)C)CC[C@@H]23)C[C@@H](O)C[C@@H]1O [Alfacalcidol] (49.9188 µM) | 0.606
Clc1ccc(CCC(Cn2ccnc2)Sc2c(Cl)cccc2Cl)cc1 (configuration not stated) [Butoconazole nitrate] (42.123 µM) | 0.904
O=C1CCc2ccc(OCCCCN3CCN(c4cccc(Cl)c4Cl)CC3)cc2N1 [Aripiprazole] (44.6034 µM) | 0.854
CCC(C)(C)c1ccc(CC(C)CN2C[C@@H](C)O[C@@H](C)C2)cc1 (some centres not stated) [Amorolfine] (62.9883 µM) | 0.841
CCc1nn(CCCN2CCN(c3cccc(Cl)c3)CC2)c(=O)n1CCOc1ccccc1 [Nefazodone] (42.5515 µM) | 0.721
CC[C@H](C)C(=O)O[C@H]1C[C@@H](C)C=C2C=C[C@H](C)[C@H](CC[C@@H]3C[C@@H](O)CC(=O)O3)[C@H]21 [Lovastatin] (49.4375 µM) | 0.747
CC(C(O)c1ccc(O)cc1)N1CCC(Cc2ccccc2)CC1 (configuration not stated) [Ifenprodil] (61.4525 µM) | 0.61
O=c1[nH]c2ccccc2n1CCCN1CCN(C(c2ccccc2)c2ccccc2)CC1 [Oxatomide] (46.886 µM) | 0.836
CCC(C)n1ncn(-c2ccc(N3CCN(c4ccc(OCC5COC(Cn6cncn6)(c6ccc(Cl)cc6Cl)O5)cc4)CC3)cc2)c1=O (configuration not stated) [Itraconazole] (28.3427 µM) | 0.667
CCC(C)(C)C(=O)O[C@H]1C[C@@H](C)C=C2C=C[C@H](C)[C@H](CC[C@@H]3C[C@@H](O)CC(=O)O3)[C@H]21 [Simvastatin] (47.7808 µM) | 0.879
Fc1ccc(C(c2ccc(F)cc2)N2CCN(C/C=C/c3ccccc3)CC2)cc1 [Flunarizine-2HCl] (41.8936 µM) | 0.605
CC/C(=C(\c1ccccc1)c1ccc(OCCN(C)C)cc1)c1ccccc1 [Tamoxifen citrate] (53.8319 µM) | 0.896
COc1c(N2C[C@@H]3CCCN[C@@H]3C2)c(F)cc2c(=O)c(C(=O)O)cn(C3CC3)c12 [Moxifloxacin HCl] (45.6725 µM) | 0.212
Clc1ccc(COC(Cn2ccnc2)c2ccc(Cl)cc2Cl)c(Cl)c1 (configuration not stated) [Miconazole] (48.0611 µM) | 0.869
CN1CCN(C2=Nc3cc(Cl)ccc3Nc3ccccc32)CC1 [Clozapine] (61.1935 µM) | 0.319
CC(=O)N1CCN(c2ccc(OCC3COC(Cn4ccnc4)(c4ccc(Cl)cc4Cl)O3)cc2)CC1 (configuration not stated) [Ketoconazole] (37.6334 µM) | 0.747
COc1ccc(-c2cc(=S)ss2)cc1 [Anethole-trithione (anetholtrithion)] (83.2062 µM) | 0.735
CC[C@H](c1ccc(O)cc1)[C@@H](CC)c1ccc(O)cc1 [Hexestrol] (73.9714 µM) | 0.895
C#C[C@]1(O)CC[C@H]2[C@@H]3CCC4=Cc5oncc5C[C@]4(C)[C@H]3CC[C@@]21C [Danazol] (59.2652 µM) | 0.88
CC(=O)OCC1OC([S-])C(OC(C)=O)C(OC(C)=O)C1OC(C)=O.CC[PH+](CC)CC.[Au+] (configuration not stated) [Auranofin] (29.4771 µM) | 0.709
NC1CCN(c2c(F)cc3c(=O)c(C(=O)O)cn(C4CC4)c3c2Cl)C1 (configuration not stated) [Clinafloxacin HCl] (54.6755 µM) | 0.254
CC/C(=C(/CC)c1ccc(O)cc1)c1ccc(O)cc1 [Diethylstilbestrol] (74.5271 µM) | 0.838
CO[C@H]1C[C@@H]2CC[C@@H](C)[C@@](O)(O2)C(=O)C(=O)N2CCCC[C@H]2C(=O)O[C@H]([C@H](C)C[C@@H]2CC[C@@H](O)[C@H](OC)C2)CC(=O)[C@H](C)/C=C(\C)[C@@H](O)[C@@H](OC)C(=O)[C@H](C)C[C@H](C)/C=C/C=C/C=C/1C [Rapamycin] (21.8771 µM) | 0.701
